Source: PubChem BioAssay (NCATS)
Activity calls are given as the source filed them. Calls follow the shape of the full dose curve.

assay: Cell Proliferation Assay Versus the ED40515 IL2 Dependent ATL cell lines (AID 1053195); conditions: ED40515 IL2-dependent ATL cells
Source text: Adult T-cell leukemia (ATL) develops in individuals infected with human T-cell lymphotropic virus-1 (HTLV-1). Clinically, ATL is subclassified into four subtypes: smoldering, chronic, lymphomatous, and acute. Two autocrine loops (IL-2/IL-2Ralpha and IL-15/IL-15Ralpha) and one paracrine stimulation loop that involves IL-9 expression by ATL cells and IL-9Ralpha expression on monocytes are required to maintain viability and proliferation in the smoldering and chronic forms of the disease. These assays examined the differential response profiles for the MIPE library of approved and investigational drugs versus an IL2 dependent and independent matched ATL cell line, with the current submission examining the differential response profiles for drugs on an IL2 dependent matched ATL cell line.
Plate log growing ED40515 +IL2 cells: 1000cells/ well in 5uL phenol red free RPMI +5% FBS +1x p/s, Glutamine using 1536 well white griener tissue culture plates and multidrop cassette acoustic dispensing Columns 1 and 3 DMSO Columns 2 and 4, 9.2 uM Bortezomib Incubate 48 hours for celltiter glo 37C with 5%CO2 and 95% humidity with low evaporation lids Dispense 3 uL per well of cell titer glo with multidrop Incubate for 15 minutes at RT Read on VL/2 using Luminesence Wheel (Filter A)

Compound | Potency
CNC(=O)N1N=C(c2ccc(N)cc2)c2cc3c(cc2CC1C)OCO3 (stereo not given) | 14.8 µM (active)
Cn1cc(C2=C(c3cn(C4CCN(Cc5ccccn5)CC4)c4ccccc34)C(=O)NC2=O)c2ccccc21 | 14.8 µM (active)
CNC(=O)c1ccc(N2C(=S)N(c3ccc(C#N)c(C(F)(F)F)c3)C(=O)C23CCC3)cc1F | 20.9 µM (active)
C[C@@H]1[C@@H](C(=O)C[C@H]2O[C@@H]3O[C@]4(C)CC[C@@H]5[C@H](C)CC[C@@H]([C@H]2C)[C@@]35OO4)O[C@@H]2O[C@]3(C)CC[C@H]4[C@H](C)CC[C@@H]1[C@@]24OO3 | 0.0066 µM (active)
CCCCC/C=C\C/C=C\C/C=C\C/C=C\CCCC(=O)NC1CC1 | 16.6 µM (active)
CC(O)(CS(=O)(=O)c1ccc(F)cc1)C(=O)Nc1ccc(C#N)c(C(F)(F)F)c1 (stereo not given) | 14.8 µM (active)
O=c1c(O)c(-c2ccc(O)c(O)c2)oc2cc(O)cc(O)c12 | 16.6 µM (active)
C[C@@H]1[C@@H](CC(C[C@H]2O[C@@H]3O[C@]4(C)CC[C@@H]5[C@H](C)CC[C@@H]([C@H]2C)[C@@]35OO4)C[S+](=O)([O-])c2ccc(COC(=O)N(C)C)cc2)O[C@@H]2O[C@]3(C)CC[C@H]4[C@H](C)CC[C@@H]1[C@@]24OO3 (stereo not given in full) | 0.0166 µM (active)
O=C(O)C(=O)c1cn(Cc2ccccc2)c2ccc(-c3ccc(OC(F)(F)F)cc3)cc12 | 20.9 µM (active)
CC(C)n1c(C=C[C@H](O)C[C@H](O)CC(=O)O)c(-c2ccc(F)cc2)c2ccccc21 | 0.209 µM (active)
C[C@]12CCC(=O)C(O)=C1CC[C@@H]1[C@@H]2CC[C@]2(C)C(=O)CC[C@@H]12 | 0.059 µM (active)
CN(C)CCN(C)CCc1ccc(Cl)c(Cl)c1 | 16.6 µM (active)
COC1(CS(=O)c2ccccc2)CCN(CCc2c[nH]c3ccc(F)cc23)CC1 (stereo not given) | 23.5 µM (active)
Cc1cc(SCc2sc(-c3ccc(C(F)(F)F)c(F)c3)nc2C)ccc1OCC(=O)O | 18.7 µM (active)
CC1=C2C[C@@H]3[C@@H](CC=C4C[C@@H](O)CC[C@@]43C)[C@@H]2CC[C@]12O[C@H]1C[C@H](C)CN[C@H]1[C@H]2C | 16.6 µM (active)
